High-throughput results: PubChem, National Center for Advancing Translational Sciences (NCATS)
Most compounds without a hit are left out; they make up all but 7.5% or so of the library.
FLuc modulator: qHTS profiling assay for firefly luciferase inhibitor/activator using purifed enzyme and Km concentrations of substrates (counterscreen for miR-21 project); Potency, µM (doses to about 57.5 µM), inactives show at the highest dose activity change, negative = inhibition, actives largely listed as inhibitors; Luciferin 4-monooxygenase (Photinus pyralis), P08659; purified FLuc, Km substrates, luminescence inhibition; 360,000 compounds, 6.9% hits;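 further: plate controls were vehicle for no effect and reference inhibitor for full effect; nearly all actives have a fitted effect of over 55% in size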
Target sequence (P08659 whole entry, looked up): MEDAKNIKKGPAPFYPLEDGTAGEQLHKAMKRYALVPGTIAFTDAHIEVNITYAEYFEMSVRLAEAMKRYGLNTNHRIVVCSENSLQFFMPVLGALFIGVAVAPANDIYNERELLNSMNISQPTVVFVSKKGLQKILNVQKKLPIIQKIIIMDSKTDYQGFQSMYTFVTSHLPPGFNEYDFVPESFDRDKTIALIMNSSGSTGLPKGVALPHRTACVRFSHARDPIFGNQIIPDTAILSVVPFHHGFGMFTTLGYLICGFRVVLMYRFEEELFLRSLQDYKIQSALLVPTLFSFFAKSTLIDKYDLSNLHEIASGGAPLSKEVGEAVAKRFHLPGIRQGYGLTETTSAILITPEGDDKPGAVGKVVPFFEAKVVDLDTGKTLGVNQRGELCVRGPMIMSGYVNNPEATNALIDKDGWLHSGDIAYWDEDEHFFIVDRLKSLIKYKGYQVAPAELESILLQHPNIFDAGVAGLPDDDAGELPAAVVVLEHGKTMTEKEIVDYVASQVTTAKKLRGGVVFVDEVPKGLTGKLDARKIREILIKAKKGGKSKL
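Biochemical qHTS of compounds, final roughly 60 µM downward over six points, against 10 nM purified firefly luciferase using Km concentrations of substrates (10 uM D-luciferin, 10 uM ATP) in Tris acetate pH 7.5 buffer; luminescence output.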
KinaseGlo FLuc: Counterscreen for Luciferase (Kinase-Glo TM) Inhibition. Luciferin 4-monooxygenase (Photuris pensylvanica), Q27757. Kinase-Glo luciferase, ATP luminescence, 8 min. Potency, µM (highest dose often 38.3 µM), without a hit: at the highest dose activity change, negative = inhibition, hits mostly inhibitors. 200,000 compounds, 0.28% hits. AID 1379, 2008; further: on the % scale 0 is the no-effect control and ±100 the full control effect; nearly all actives have a fitted effect of over 60% in size
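Compound is pinned into ATP-containing buffer (10 uM ATP, imidazole pH 7.2, 7 mM MgCl2). Kinase-Glo luciferase reagent is then added. Light output is recorded following an 8-min room-temperature incubation.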
NPC1 prom act: qHTS Assay for NPC1 Promoter Activators | Huh7 NPC1 promoter luciferase reporter, 24 h | Potency, µM (titrated, usually from 9.22 µM), for inactives: at the highest dose activation, most hits filed as activators | 320,000 compounds, 2.4% hits | AID 485313, 2010; further: % of control where 0% means no effect; nearly all actives have a fitted effect of over 60% in size
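NPC1 promoter–luciferase Huh7 cells; 24 h compound; luminescence.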
Rab9 prom act: qHTS Assay for Rab9 Promoter Activators. Huh7 Rab9 promoter-luciferase reporter, luminescence, 24 h. Potency, µM (titrated, usually from 9.22 µM), without a hit: at the highest dose activation, negative = inhibition, hits mostly activators. 320,000 compounds, 2.8% hits; further: % of control where 0% means no effect; nearly all actives have a fitted effect of over 60% in size
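Rab9 promoter-driven luciferase in stably transfected Huh7 cells; 1500 cells/well rested 2 h, exposed to compound in DMSO for 24 h at 37 °C, 5% CO2. Luminescence read 10 min after adding luciferase reagent at ambient temperature.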
SMN2 splice enh: qHTS Assay for Enhancers of SMN2 Splice Variant Expression; HEK293 SMN2-luciferase splicing reporter, luminescence, 30-36 h; Potency, µM (series often up to 46.1 µM), for the others: at the top dose activity change, positive = activation, most hits filed as activators; 210,000 compounds, 2.8% hits; AID 1458, 2008; further: % of control where 0% means no effect; nearly all actives have a fitted effect of over 55% in size
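qHTS luciferase splicing reporter: luminescence rises when SMN2 exon 7 is included in transfected HEK293 cells. Compound exposure lasted 30-36 h at 37C, with 4.5 mM final sodium butyrate as control, followed by a ONE-Glo read.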
ELG1 genotoxic: qHTS screen for small molecules that induce genotoxicity in human embryonic kidney (HEK293T) cells expressing luciferase-tagged ELG1 | HEK293T ELG1-luciferase reporter, luminescence, 16 h | Potency, µM (highest dose often 46 µM), for inactives: top-dose activity change, positive = activation, usual class: activators | 330,000 compounds, 1.3% hits; further: % of control where 0% means no effect; nearly all actives have a fitted effect of over 60% in size
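Reporter readout depends on ELG1 protein level, which increases with genetic stress. After 16 hr compound exposure at 37 °C, luciferase activity was quantified using ONE-Glo.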
An asterisk follows results filed as active; ? = inconclusive; · = no result given; [ ] = remark or other dose. The call rests on the fitted dose curve; in most records, active means well fitted curve in the direction sought with a large enough effect; inconclusive means small, poorly fitted or top-dose-only effect, or another doubt; inactive means no such curve, though single readings can be large; an effect the other way counts as inactive or inconclusive. Potency means the concentration at half of the fitted maximal effect.

SMILES	FLuc modulator	KinaseGlo FLuc	NPC1 prom act	Rab9 prom act	SMN2 splice enh	ELG1 genotoxic
COc1ccc(/C=C/C(=O)c2nc3ccccc3n2CC(=O)c2ccc(OC)cc2)cc1	9.5µM*	-3%	-3%	-5%	10%	-7%
Cc1cccc(NC(=O)/C(C#N)=C/c2ccccc2O)n1	0.6µM*	·	3.5µM*	4µM*	·	16µM*
COc1ccccc1CNc1ncnc2ccc(-c3cccnc3)cc12	·	3%	·	·	-15%	·
O=C(N/N=C/c1ccc(OCc2ccccc2)cc1)c1ccncc1	-10%	4%	-5%	-3%	16µM*	?
S=c1[nH]nc(-c2cc(-c3ccccc3)n[nH]2)n1/N=C/C=C/c1ccccc1	6.7µM*	·	-1%	1%	·	3%
Cc1ccc(COc2ccc(-c3nnco3)cc2)cc1	9.5µM*	·	2.2µM*	3.5µM*	·	?
CCN(CC)C(=O)c1sc(NC(=O)c2cccs2)c(C#N)c1C	-14%	0%	-8%	-8%	·	-3%
O=C(OC[C@@H]1O[C@@](O)(COC(=O)c2cccnc2)[C@H](OC(=O)c2cccnc2)[C@H]1OC(=O)c1cccnc1)c1cccnc1	·	3%[39.9 µM]	·	·	·	·
Cc1ccccc1CNC(=O)C(=O)NCC(c1ccco1)S(=O)(=O)c1ccc(F)cc1 (centres undefined)	-6%	·	·	·	·	·
COc1ccc(-n2nc(C(=O)NCC(=O)N3CCN(Cc4ccc5c(c4)OCO5)CC3)c3ccccc3c2=O)cc1OC	-3%	0%	-7%	-2%	-11%	-16%
c1coc(C2=Nc3cccc4cccc(c34)N2)c1	?	-8%	13%	20%	-37%	-5%
O=C1c2ccccc2NC2(CCCCC2)N1c1ccc(O)cc1	?	-4%	16%	19%	8.9µM*	?
COCC(=O)NNC(=O)c1ccccc1OC	-5%	-1%	-2%	-3%	-9%	-1%
c1ccc2c(Nc3nc4c(s3)CCCC4)cccc2c1	4.8µM*	-13%	?	3.5µM*	?	?
COc1ccc(/C(N)=N/OC(=O)/C=C/c2ccccc2)cc1	15µM*	1%	-3%	18%	24%	5%
COc1cccc(C(=O)Nc2ccc(C(F)(F)F)n(C)c2=O)c1	6µM*	?	2.8µM*	2.8µM*	·	?
CCc1ccc(OCC(=O)Nc2ccc(S(=O)(=O)Nc3onc(C)c3C)cc2)cc1	12µM*	·	·	·	-3%	·
C=CCn1c(C)cc(C(=O)COC(=O)c2cncc(Br)c2)c1C	1.9µM*	·	24%	?	·	14%
COc1ccccc1-c1nnc(SCC(=O)N2CCCCC2)o1	-10%	·	28%	27%	·	4%
Clc1ccccc1-c1nc(-c2ccccc2)n[nH]1	6.7µM*	-9%	3.2µM*	2.8µM*	?	?
O=C(COc1ccccc1F)Nc1c(C(=O)Nc2cccc(F)c2)oc2ccccc12	6%	·	·	·	6%	·
COc1cccc(CNC(=O)c2nc(Cn3nc(C)c(Br)c3C)no2)c1	-3%	·	·	·	·	·
CC1=NN(c2cccc(F)c2)C(=O)/C1=C/c1ccc(N(C)C)cc1	5.4µM*	·	11%	6%	·	-3%
O=C(Nc1cc2ccccc2oc1=O)c1ccccc1	0.43µM*	11µM*	0.4µM*	0.18µM*	0.89µM*	?
Cc1ccc(C2=C/C(=C/c3cccnc3)C(=O)O2)c(C)c1	6µM*	-1%	-3%	1%	9%	1%
SMILES	FLuc modulator	KinaseGlo FLuc	NPC1 prom act	Rab9 prom act	SMN2 splice enh	ELG1 genotoxic
O=C(Nc1ccc(C(=O)O)cc1)/C(=C/c1ccc2c(c1)OCO2)NC(=O)c1cccc(Br)c1	-4%	-1%	1%	1%	12%	0%
COc1ccc(/C=C/C(=O)Nc2ccc(Cl)c(Cl)c2)cc1	4.8µM*	·	·	·	6%	·
CC(C)(C)c1ccc(C(=O)Nn2cnnc2)cc1	24µM*	·	18%	26%	·	3%
CN(C)/C=N/C(=S)Nc1ccc(Cl)c(Cl)c1	17µM*	-6%	18%	24%	13%	?
Cn1c(NC(=O)/C=C/c2ccc(Cl)c(Cl)c2)cc(=O)n(C)c1=O	-19%	1%	28%	22%	22%	?
O=C(/C=C/c1ccc(OC(F)F)cc1)Nc1cccc(S(=O)(=O)N2CCOCC2)c1	4.8µM*	·	15%	2%	·	-28%
Cc1nc2ccc([N+](=O)[O-])cc2nc1C	6%	-3%	-1%	-1%	1%	-2%
Clc1ccccc1Nc1nc(-c2cccnc2)cs1	1.7µM*	-22%	3.2µM*	0.71µM*	2.8µM*	?
Cc1cccc(C)c1NC(=O)CNC(=O)C1CC(=O)N(Cc2ccccc2)C1 (centres undefined)	-2%	·	1%	0%	·	0%
COC(=O)c1ccccc1NC(=O)COc1ccccc1[N+](=O)[O-]	-17%	-1%	4%	8%	-14%	0%
COc1ccc2oc(=O)c(C(=O)N3CCN(c4ccccc4C)CC3)cc2c1	13µM*	-3%	18%	27%	14µM*	9.2µM*
CCC(=O)/C=C1/Sc2ccccc2N1CC	-14%	-4%	-1%	-3%	-5%	-3%
CC(=O)C1=C(O)C(=O)N(c2ccc(Br)cc2)C1c1ccccc1[N+](=O)[O-] (centres undefined)	1%	·	-2%	-8%	·	4%
Cc1ccc(NC(=O)c2ccc3snnc3c2)cc1C	15µM*	·	?	?	20µM*	?
Cc1cccc(-n2c(=O)c3c(c4cc(C)ccc4n3C)n(CC(=O)N3CCCC3)c2=O)c1	-7%	·	·	·	·	·
CCC1=C2CC[C@H]3C(=O)N(CC(=O)OC)C(=O)[C@H]3[C@H]2[C@@]2(C)C(=NCCc3c[nH]c4ccccc34)OC(=O)N2C1=O	·	0%	·	·	3%	·
Cc1cc(C)c(NC(=O)c2cccc3c2C(=O)N(C2CCCCC2)C3)c(C)c1	2%	·	-11%	-1%	·	-5%
COc1cccc(OCc2cc(C(=O)N(C)Cc3nc4ccccc4[nH]3)no2)c1	11µM*	·	3.2µM*	?	·	?
CC(C)N(CCCNC(=O)Cn1c(=O)c2cccn2c2ccccc21)Cc1ccccc1	-2%	·	-2%	-9%	·	2%
Clc1ccc(Cn2nc(-c3ccccc3)nc2-c2ccccc2)cc1	15µM*	-5%	22%	23%	?	11%
O=C(Nc1ccccc1C(=O)N/N=C/c1ccc(F)cc1)c1ccccc1Br	6µM*	-19%	7%	7%	-5%	-1%
